# Screening data deposited in PubChem BioAssay by National Center for Advancing Translational Sciences (NCATS).
# The list is not random: actives were taken first. Their share in the collection is about 8%.
# HT1080 IDH1KD tx: kills HT-1080 cells with IDH1 knockdown. HT-1080 IDH1 knockdown viability, ATP luminescence, 48 h. Potency, µM (doses to about 46.1 µM), for inactives: at the top dose activity, negative = toxicity, hits mostly cytotoxic. hit rate 2% among 360,000;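 further: 0% = DMSO wells and -100% = cell-free medium wells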
#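 After a 2 h attachment period, IDH1KD HT-1080 cells took pin-transferred compound for 48 h at 37 °C; ATP-based luminescence after 10 min room-temperature reagent incubation reported viability.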
# MCF10A rerep: DNA re-replication induction in MCF 10a cells | MCF 10A DNA re-replication, Hoechst nuclear intensity, 48 h | Potency, µM (highest dose often 46.1 µM), for inactives: top-dose activity, positive = re-replication, hits mostly activators | hit rate 2.9% among 350,000 | AID 624296; further: % of control where 0% means no effect; nearly all actives have a fitted effect of over 50% in size
# KB-3-1 tox: kills parental KB-3-1 adenocarcinoma cells | KB-3-1 viability, CellTiter-Glo ATP luminescence, 72 h | Potency, µM (top dose mostly 46.1 µM), hits mostly cytotoxic | hit rate 1.4% among 400,000; further: on the % scale 0 is the no-effect control and ±100 the full control effect; nearly all actives have a fitted effect of over 60% in size
#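 Cells are dispensed, compounds pinned in, plates held at 37 °C for 72 h, then CellTiter-Glo is added and luminescence read after 10 minutes. Cell line: parental KB-3-1 in phenol-red-free DMEM, 10% FBS.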
# SW480 rereplic: DNA re-replication induction in SW480 cells. hit rate 1.8% among 340,000. Potency, µM (top dose mostly 46.1 µM), without a hit: at the top dose re-replication activation, hits mostly activators. SW480 DNA re-replication, Hoechst DNA content imaging, 48 h; further: % of control where 0% means no effect; nearly all actives have a fitted effect of over 55% in size
#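 Compounds, transferred as 23 nL by pin tool, were incubated with cells for 48 hr; DNA content per nucleus was then quantified by Hoechst staining and fluorescence plate imaging.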
# HT1080-NT tox: kills 2HG-producing HT-1080-NT fibrosarcoma cells; HT-1080-NT fibrosarcoma viability, CellTiter-Glo ATP luminescence, 48 h; Potency, µM (series often up to 46.1 µM), for inactives: top-dose activity, negative = less viability, most hits filed as cytotoxic; hit rate 1.6% among 360,000; AID 686970;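 further: NT is the 2HG producing partner of a matched IDH1 knockdown line; 0% = DMSO-treated cells and -100% = media-only wells without cells; nearly all actives have a fitted effect of over 55% in size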
#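 750 cells/well, RPMI + 5% FBS; 2 h settle, compound pin-transfer, 48 h at 37 degrees C. CellTiter-Glo 10 min RT, luminescence. Normalized to DMSO and media-only wells.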
# KB-V1 MDR tox: KB-V1 MDR subline cytotoxicity; hit rate 3.4% among 400,000; KB-V1 MDR cells viability, CellTiter-Glo, 72 h; Potency, µM (series often up to 46.1 µM), actives largely listed as cytotoxic; AID 1347076; further: on the % scale 0 is the no-effect control and ±100 the full control effect; nearly all actives have a fitted effect of over 60% in size
#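 Drug-selected KB-V1 cells, grown in DMEM lacking phenol red with 10% FBS, receive compound titrations; after three days at 37 degrees C, surviving cell ATP is quantified by CellTiter-Glo luminescence and responses normalized and curve-fitted.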
# Starred values were filed as active, the others as inactive; i = inactive; ? = inconclusive; nt = no result given; ! = not active in a repeat; [ ] = dose if it differs, or a comment. The call rests on the fitted dose curve; in most records, active means well fitted curve in the direction sought with a large enough effect; inconclusive means small, poorly fitted or top-dose-only effect, or another doubt; inactive means no such curve, though single readings can be large; an effect the other way counts as inactive or inconclusive. Potency means the concentration at half of the fitted maximal effect.
SMILES,HT1080 IDH1KD tx,MCF10A rerep,KB-3-1 tox,SW480 rereplic,HT1080-NT tox,KB-V1 MDR tox
Fc1ccc(Nc2nc(NCc3ccco3)nc3nccnc23)cc1,nt,nt,i,nt,nt,i
O=C(O)CC1(CC(=O)NCc2ccc(F)cc2)CCCCC1,18%,3%,i,-2%,7%,i
CN(C)c1cc(N2CCOCC2)nc(C#N)n1,8%,nt,nt,nt,4%,nt
CN(C)c1ccc2c(c1)OC(N)=C(C#N)C2c1cccc(F)c1 (centres undefined),0.22µM*,4.1µM*,?,?,0.18µM*,?
Cc1ccc(NC(=O)c2cccc(N3C(=O)C4C5CCC(C5)C4C3=O)c2)c(C)c1 (centres undefined),16%,-1%,i,33%,1%,4.1µM*
COc1cccc(NS(=O)(=O)CC23CCC(CC2=O)C3(C)C)c1 (centres undefined),-5%,2%,i,3%,1%,i
Cc1cccc(-n2c(Cc3ccccc3)nnc2SCc2ccc([N+](=O)[O-])cc2)c1,-11%,?,?,0%,-2%,7.3µM*
COc1ccc(NC(=O)c2sc(=O)n(Cc3ccc(SC)cc3)c2C)cc1OC,6%,nt,i,nt,4%,?
CC(=O)c1ccc(Nc2cc(C)nc3ccccc23)cc1,12µM*,?,?,18µM*,?,?
CCN(CC(=O)Nc1ccc(NC(C)=O)cc1)C(=O)/C=C/c1ccco1,-2%,3%,i,-35%,2%,?
CCN1/C(=C/c2ccc3cc(C)ccc3[n+]2CC)Sc2cc(C)ccc21,23µM*,?,?,-100%,16µM*,i
Oc1cccc2ccc(Nc3ccccn3)nc12,5.8µM*,5.8µM*,5.8µM*,?,5.8µM*,?
CCn1c(SCC(=O)Nc2ccc3c(c2)OCCO3)nnc1-c1c[nH]c2ccccc12,-2%,4%,i,6%,6%,i
Cn1c(NC2CCCCC2)cc(=O)n(C)c1=O,8%,1%,i,3%,9%,i
COc1cccc(-n2c(-c3ccco3)nc3nc4ccccc4nc32)c1,13%,-10%,i,-694%,17%,i
COc1cc(-c2nc(-c3ccccc3)c(-c3ccc(Br)cc3)[nH]2)cc(OC)c1O,nt,nt,i,nt,nt,i
CCS(=O)(=O)N1CCc2cc(C(=O)Nc3cc([N+](=O)[O-])ccc3C)ccc21,nt,nt,i,nt,nt,i
CCn1c(SCc2c(Cl)cccc2Cl)nc2nc3c(cc2c1=O)CCCC3,-2%,23µM*,i,?,6%,i
Cn1c(C(=O)N2CCCC(C(=O)NCCCSC3CCCCC3)C2)cc2sccc21 (centres undefined),-13%,24%,i,0%,-4%,8.2µM*
CCCS(=O)(=O)c1nnnn1-c1cccc(OC)c1,6.3µM*,6.5µM*,i,?,10µM*,i
N=c1c2c(-c3ccccc3)c(-c3ccccc3)n(Cc3ccco3)c2ncn1Cc1ccccc1,0%,2%,i,-1%,4%,i
CCc1ccc2oc(-c3ccc(C)c(NC(=O)COc4ccccc4Cl)c3)nc2c1,nt,nt,i,nt,nt,i
C/C=C/c1ccc(OCC(=O)N(C)CC(=O)Nc2ccc(F)cc2)c(OC)c1,-8%,-8%,i,-6%,-4%,16µM*
COCCOC(=O)c1c(C)oc2ccc(NS(=O)(=O)c3ccc(C)cc3)cc12,-7%,16µM*,i,-9%,19%,8.2µM*
Cc1ccc(NC(=O)CN2C(=O)S/C(=C\c3ccc(-c4cccc(C(=O)O)c4C)o3)C2=O)cc1C,-12%,13µM*,i,?,?,i
SMILES,HT1080 IDH1KD tx,MCF10A rerep,KB-3-1 tox,SW480 rereplic,HT1080-NT tox,KB-V1 MDR tox
Cc1cc(OCc2cc(C(=O)N3CCN(CC4CC4)CC3)no2)cc(C)c1Cl,?,16%,?,?,-18%,i
CCOC(=O)C1=C(C)NC(=S)NC1c1ccc(-c2ccc(Cl)cc2)o1 (centres undefined),-15%,?,?,19%,0%,8.2µM*
O=C(Nc1cccc2ccccc12)/C(=C/c1ccc([N+](=O)[O-])cc1)NC(=O)c1ccccc1,-10%,3%,i,6%,-3%,4.6µM*
O=C(NN=Cc1c(O)ccc2ccccc12)c1ccncc1,?,?,i,24%,?,0.46µM*
COc1cc(Cl)c(C)cc1NC(=O)CCCN1C(=O)C(c2ccccc2)Oc2cccnc21 (centres undefined),nt,nt,i,nt,nt,i
O=C(NCc1ccc2c(c1)OCO2)c1ccc(CS(=O)(=O)c2cccc(C(F)(F)F)c2)o1,13%,4%,i,0%,3%,18µM*
c1ccc(-c2cc(N3CCOCC3)nc3ccccc23)cc1,?,29%,i,7%,-12%,21µM*
CCC(C)(C)c1ccc(OCCCC[n+]2cccc(C)c2C)c(C(C)(C)CC)c1,21µM*,30%,?,16%,15µM*,i
CCN(CC)S(=O)(=O)c1cccc(C(=O)Nc2nc3cc4c(cc3s2)OCCO4)c1,?,-5%,?,2%,11µM*,4.6µM*
CCOc1cc(/C=C2/C(=O)ON=C2C)ccc1OCc1ccccc1F,?,?,i,23µM*,-30%,?
COc1ccc(-c2noc(-c3ccc(NCCc4ccccc4)c([N+](=O)[O-])c3)n2)cc1,nt,nt,i,nt,nt,i
CCc1nc2ccc(C(=O)NCCc3ccccc3OC)cc2nc1CC,5%,5%,i,4%,4%,i
c1ccc2[nH]c(-c3cscn3)nc2c1,2%,2%,i,7%,3%,i
Cc1nc(-c2ccccc2)nc2[nH]ccc(=O)c12,11%,4%,?,-5%,25%,9.2µM*
Cc1cccc(-n2nnnc2SCn2nnc3ccccc3c2=O)c1,-5%,18%,i,-1%,6%,13µM*
CN(C)S(=O)(=O)c1ccc(N2CCCC2)c(C(=O)Nc2ccccc2Br)c1,-4%,1%,i,-53%,4%,i
CC(=O)Nc1cccc(C(=O)NCc2ccc3c(c2)CCN3C(=O)c2ccc(F)cc2)c1,nt,nt,i,nt,nt,i
Cc1ccc(-c2cn(-c3ccc(Cl)cc3)c(S(=O)(=O)CC(=O)Nc3ccccc3)n2)cc1,nt,nt,i,nt,nt,?
CCCCC(=O)NC(=S)Nc1cccc(Cl)c1N1CCCCC1,-16%,?,i,14%,0%,21µM*
O=C(Cn1c(=O)n(Cc2ccco2)c(=O)c2cccnc21)Nc1ccccc1F,nt,nt,i,nt,nt,i
CCOc1cc2c(cc1OCC)C(c1c(F)cccc1Cl)CC(=O)N2 (centres undefined),nt,nt,i,nt,nt,i
